In the library only some 9.9% were active in any assay of this set; here they are far more common.
ALDH1A1 block = inhibitors of human aldehyde dehydrogenase 1A1; AID 1030; 7.3% of 220,000 active; P00352; Potency, µM (highest dose often 75.3 µM), for inactives: top-dose activity, negative = inhibition, usual class: inhibitors; Purified ALDH1A1, NADH fluorescence, propionaldehyde substrate;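 also: plate controls were no enzyme wells and a reference inhibitor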
Tau fibril ThT = blocks human tau fibril formation measured by thioflavin T | recombinant tau K18 P301L, heparin-induced fibrillization, ThT fluorescence | Potency, µM (series often up to 57.4 µM), for inactives: at the top dose activity, negative = inhibition, hits mostly inhibitors | 2.1% of 270,000 active; active = well fitted curve in the direction sought with a large enough effect; inconclusive = small, poorly fitted or top-dose-only effect, or another doubt; inactive = no such curve, though single readings can be large; an effect the other way counts as inactive or inconclusive; also: nearly all actives have a fitted effect of over 55% in size
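Heparin-induced fibrillization of the P301L-mutant K18 repeat-domain fragment of human tau was followed by ThT binding in quantitative high-throughput format.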
HPGD block = HPGD (human) dehydrogenase inhibition; purified HPGD, NADH fluorescence kinetic, PGE2 substrate; P15428; 4.3% of 150,000 active; Potency, µM, for the others: at the highest dose activity change, negative = inhibition, actives largely listed as inhibitors
Target sequence (P15428 whole entry, looked up): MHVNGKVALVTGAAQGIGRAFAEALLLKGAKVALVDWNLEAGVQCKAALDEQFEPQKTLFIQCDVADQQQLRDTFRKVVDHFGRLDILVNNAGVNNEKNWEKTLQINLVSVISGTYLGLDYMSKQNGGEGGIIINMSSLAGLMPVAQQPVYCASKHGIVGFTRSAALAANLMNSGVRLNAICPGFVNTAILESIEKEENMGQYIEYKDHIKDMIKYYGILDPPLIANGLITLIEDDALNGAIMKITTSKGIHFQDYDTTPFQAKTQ
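NADH formation kinetics: reaction with 30 uM PGE2 and 1 mM NAD+ (final), 20 nM enzyme, Tris-HCl pH 8 with Tween 20, after 15 min compound preincubation at room temperature. Fluorescence change, last versus first of five reads.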
KDM4E inh = inhibitors of human JMJD2E histone demethylase; JMJD2E catalytic domain, FDH-coupled NADH fluorescence (FDH is formaldehyde dehydrogenase); AID 2147; B2RXH2; 1.6% of 230,000 active; Potency, µM (top dose mostly 57.1 µM), inactives show top-dose activity change, negative = inhibition, actives largely listed as inhibitors;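 also: 0% = wells with enzyme and -100% = buffer wells without enzyme; nearly all actives have a fitted effect of over 50% in size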
Target sequence (B2RXH2 1-337 limits assumed): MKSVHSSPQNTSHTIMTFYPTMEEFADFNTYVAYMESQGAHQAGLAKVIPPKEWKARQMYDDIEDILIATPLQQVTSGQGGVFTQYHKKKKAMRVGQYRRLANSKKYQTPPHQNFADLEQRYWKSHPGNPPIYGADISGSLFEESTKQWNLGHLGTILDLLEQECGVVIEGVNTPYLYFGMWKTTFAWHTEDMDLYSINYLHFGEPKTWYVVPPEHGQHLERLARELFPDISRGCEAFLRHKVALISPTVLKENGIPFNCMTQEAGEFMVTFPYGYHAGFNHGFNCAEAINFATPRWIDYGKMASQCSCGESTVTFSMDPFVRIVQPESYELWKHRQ
Tau fluor cs = counter-screen for tau fibril formation inhibitors. tau K18 P301L (four-repeat tau fragment) Alexa594 fluorescence, heparin fibrillization. 0.93% of 280,000 active. Potency, µM (series often up to 57.7 µM), for the others: at the top dose activity change, negative = decrease; active = well fitted curve in the direction sought with a large enough effect; inconclusive = small, poorly fitted or top-dose-only effect, or another doubt; inactive = no such curve, though single readings can be large; an effect the other way counts as inactive or inconclusive; also: nearly all actives have a fitted effect of over 55% in size
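Human K18 P301L tau (15 uM unlabeled plus 0.24 uM Alexa 594-labeled, final) in 100 mM sodium acetate pH 7 was mixed with compound and 20 uM heparin and incubated 6 hr at 37 C.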
Tau FP inhib = tau fibrillization inhibition (FP); 0.39% of 280,000 active; K18 P301L tau heparin fibrillization, Alexa594 FP, 6 h; Potency, µM (titrated, usually from 57.7 µM), inactives show at the top dose activity, negative = inhibition, hits mostly inhibitors; P10636; active = well fitted curve in the direction sought with a large enough effect; inconclusive = small, poorly fitted or top-dose-only effect, or another doubt; inactive = no such curve, though single readings can be large; an effect the other way counts as inactive or inconclusive; also: nearly all actives have a fitted effect of over 55% in size
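K18 P301L tau (15 uM unlabeled/0.24 uM Alexa 594-labeled, final) + compound + heparin 20 uM final; 100 mM NaOAc pH 7; 6 hr 37 C; ThT 30 uM final added, 1 hr RT; FP ex 555/em 632 nm.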
* = called active by the depositor; u = inconclusive; x = no result given; [ ] = another dose, or the depositor's remark. Unless noted, calls follow the shape of the dose curve; as a rule, active = well fitted inhibition curve with a large enough effect (not every such curve was filed as active); inconclusive = small, poorly fitted or top-dose-only effect, or another doubt; inactive = no such curve, though single readings can be large or run the other way. Unless noted, % is scaled to controls: 0 for no effect and ±100 for the full control effect; potency is read from the fitted curve at half-maximal effect.

SMILES	ALDH1A1 block	Tau fibril ThT	HPGD block	KDM4E inh	Tau fluor cs	Tau FP inhib
COc1ccc(NC(=O)Cc2ccc(Cl)c(Cl)c2)cn1	0%	-5%	x	-4%	-22%	-7%
CCC(C)N(C(=O)COc1ccc(NC(C)=O)cc1)C1CCS(=O)(=O)C1 (stereo not given)	11%	-5%	x	13%	-4%	3%
COc1ccc(S(=O)(=O)N2CCc3ccccc32)cc1C(=O)OCc1c(C)noc1C	3.2µM*	-7%	-18%	-4%	-21%	6%
CC(=O)Nc1sc(N/N=C/c2ccc(C)cc2)nc1-c1ccc(C)cc1	x	u	x	0%	u	1%
CC(=O)c1c(NCCc2ccccc2)nc(=S)n(-c2ccccc2)c1C	-6%	1%	x	-3%	3%	8%
COc1ccc(-n2c(SCC(=O)NCC3CCCO3)nc3ccccc32)cc1 (stereo not given)	u	-14%	10µM*	1%	-11%	9%
Cc1ccsc1-c1n[nH]c(=S)n1C1CCCCC1	3%	6%	-29%	-19%	5%	7%
CCOc1ccc(NCC2CCOC(C)(C)C2)cc1 (stereo not given)	u	u	-16%	20µM*	-16%	-5%
O=C(CN1CCN(Cc2ccccc2Cl)CC1)N/N=C/c1cccs1	x	-15%	x	-4%	-12%	-5%
O=C(N/N=C/c1ccc(O)cc1)c1cc(-c2ccc3c(c2)OCO3)n[nH]1	-7%	4%	x	12%	-21%	-4%
COCCCNC(=O)/C=C/c1c(Cl)cccc1Cl	-7%	0%	16µM*	2%	3%	7%
CCc1nnc(NC(=O)Cc2cc(OC)c(OC)c(OC)c2)s1	1%	6%	x	5%	8%	9%
CCc1cccc(NC(=O)Cn2c(=O)n(CCC(=O)NCC3CCCO3)c(=O)c3cc(OC)c(OC)cc32)c1 (stereo not given)	x	-6%	x	x	-24%	-6%
CCc1nnc(NC(=O)CSc2nc3c(cc2C#N)CCCC3)s1	u	3.2µM*	-1%	u	-19%	1%
CCn1nc(C)c(CNC(=O)CCc2nnc(-c3ccc(C(C)=O)s3)o2)c1C	32µM*	-9%	x	-3%	3%	4%
Cc1ccc(C(=O)CC(Nc2ccc(F)cc2)c2ccccc2)cc1 (stereo not given)	-6%	-16%	-7%	0%	u	17%
NC(=O)C1(N2CCCCC2)CCN(CC(=O)Nc2ccccc2-c2ccccc2)CC1	4µM*	-3%	-1%	6%	2%	u
CN1CCc2c(sc3c2C(=O)NC(c2ccc(-c4ccc(Cl)cc4)o2)N3)C1 (stereo not given)	u	3.2µM*	x	u	u	u
O=C(c1cccc(S(=O)(=O)NCc2ccccc2)c1)N1CCN(Cc2ccccc2)CC1	18µM*	-2%	-10%	-3%	-9%	6%
CCc1cc(/C(Cc2ccccn2)=N\Nc2ccccc2)c(O)cc1O	7.9µM*	u	x	u	u	-8%
NS(=O)(=O)c1ccc(N2CCCC2=O)c([N+](=O)[O-])c1	-15%	0%	x	u	-9%	-5%
Cc1c(C(=O)c2ccc([N+](=O)[O-])cc2)c(=O)n(C)c(=O)n1C	4%	-7%	x	-17%	-4%	-6%
CCOC(=O)c1[nH]c2ccccc2c1NC(=O)c1ccccc1OC	x	u	x	x	u	9%
c1ccc(CNc2ncnc3c2cnn3-c2ccccc2)cc1	-13%	-1%	x	u	-7%	4%
Cc1c(C(=O)OCC(=O)c2ccc3c(c2)OCCO3)oc2ccccc12	-6%	u	-11%	1%	-29%	-1%
SMILES	ALDH1A1 block	Tau fibril ThT	HPGD block	KDM4E inh	Tau fluor cs	Tau FP inhib
Cc1ccc(O)c(N=CC2=C(O)c3ccccc3C2=O)c1	u	25µM*	u	-5%	u	u
C=CCNC(=O)c1c(Cl)cccc1Cl	u	-7%	u	6%	-3%	-3%
O=C(NCc1ccccc1Cl)c1ccc(NC(=O)N2CCSc3ccccc32)cc1	x	13%	x	x	-17%	-13%
Cc1occc1-c1nnc(SCC(=O)NCc2ccco2)n1CC(C)C	u	u	-13%	u	-6%	u
O=C(N/N=C/c1ccc(-c2cccc([N+](=O)[O-])c2)o1)c1ccccc1O	-5%	8.9µM*	x	5%	u	7%
CCc1ccc(C2CC(=O)Oc3c2c(=O)n(C)c2ccccc32)cc1 (stereo not given)	x	-14%	x	x	-14%	-3%
Cn1ccnc1SCC(=O)c1ccc2ccccc2c1	u	-18%	x	2%	-9%	-2%
COc1ccc(NC(=O)N(Cc2ccco2)C2CCN(C(C)=O)CC2)c(OC)c1	x	-2%	x	x	-3%	3%
COCCCNC(=O)CCCOc1ccccc1	-11%	1%	14µM*	-1%	0%	1%
O=C(c1cn(-c2ccccc2)nc1-c1cccc(Br)c1)N1CCOCC1	25µM*	2%	x	4%	-6%	-6%
COc1ccc(CCNC(=O)C(=O)Nc2ccc(C)cc2)cc1OC	x	-10%	x	x	-8%	-14%
O=C(CCN1CCOCC1)N/N=C/c1cc([N+](=O)[O-])ccc1OC(F)F	9%	-8%	x	0%	-10%	2%
C/C=C/COC(=O)c1[nH]c2c(c1C)C(=O)CC(c1ccc(N(C)C)cc1)C2 (stereo not given)	5µM*	u	-18%	-5%	u	3%
O=c1oc2ccccc2c(Nc2ccc3ccccc3c2)c1[N+](=O)[O-]	2.2µM*	u	-17%	-15%	u	-1%
COc1ccc(OC)c(CNC(=O)c2ccc(C)c(NC(=O)c3nsc4ccccc34)c2)c1	x	-5%	x	x	-25%	-7%
COc1ccc(-c2n[nH]c(=S)n2C2CCCCC2)cc1	u	-8%	18µM*	-1%	-11%	-2%
C=C(C)CSc1nnc2n(N)c(=O)c3ccccc3n12	-12%	-8%	-10%	4%	-7%	-1%
N#Cc1cc([N+](=O)[O-])c(-n2nnc3ccccc32)c([N+](=O)[O-])c1	0%	u	28µM*	0%	-4%	5%
CCCC(OC(=O)CN1C(=O)COc2ccccc21)C(=O)NC1CCCC1 (stereo not given)	7%	-4%	28µM*	8%	2%	-1%
Cc1cc(S(=O)(=O)NCc2ccc(N3CCN(C)CC3)cc2)c(C)s1	9%	-10%	x	6%	-20%	-8%
COc1ccc2c(c1)CCC1C2=NN(/C(C)=C/C(C)=O)C1c1cccc(F)c1 (stereo not given)	28µM*	u	x	3%	-17%	5%
COCCCNC(=O)CCCn1c(SCC(=O)c2ccc(F)cc2)nc2c(sc3ccccc32)c1=O	x	6%	x	x	8%	-14%
CCn1c(=O)cc(OCC(=O)N(C)C2CCCCC2)c2ccccc21	20µM*	-13%	-10%	-1%	-9%	1%
Cc1cccc(NC(=O)c2nc(-c3ccccc3)n(-c3ccccc3)n2)c1C	32µM*	u	-29%	3%	-15%	2%
COC(=O)CSc1ncnc2c(C)csc12	x	1%	x	-7%	3%	-4%
CCCCC(CC)CNC(=O)CN1C(=O)CSc2ccc(S(=O)(=O)N3CCOCC3)cc21 (stereo not given)	x	11%	x	x	-2%	-1%
